{"source": "PubChem BioAssay (NCATS)", "note": "Inconclusive results are not listed. Entries that show only a call come without a potency. A number with no mark means an inactive call. Calls of active or inactive are those of the source. Calls follow the shape of the dose curve; as a rule, active = well fitted inhibition curve with a large enough effect; inconclusive = small, poorly fitted or top-dose-only effect; inactive = no such curve, though single readings can be large or run the other way."}
{"molecular_target": "Cytochrome P450 3A7 (Homo sapiens) (UniProt P24462)", "sequence (P24462 whole entry, looked up)": "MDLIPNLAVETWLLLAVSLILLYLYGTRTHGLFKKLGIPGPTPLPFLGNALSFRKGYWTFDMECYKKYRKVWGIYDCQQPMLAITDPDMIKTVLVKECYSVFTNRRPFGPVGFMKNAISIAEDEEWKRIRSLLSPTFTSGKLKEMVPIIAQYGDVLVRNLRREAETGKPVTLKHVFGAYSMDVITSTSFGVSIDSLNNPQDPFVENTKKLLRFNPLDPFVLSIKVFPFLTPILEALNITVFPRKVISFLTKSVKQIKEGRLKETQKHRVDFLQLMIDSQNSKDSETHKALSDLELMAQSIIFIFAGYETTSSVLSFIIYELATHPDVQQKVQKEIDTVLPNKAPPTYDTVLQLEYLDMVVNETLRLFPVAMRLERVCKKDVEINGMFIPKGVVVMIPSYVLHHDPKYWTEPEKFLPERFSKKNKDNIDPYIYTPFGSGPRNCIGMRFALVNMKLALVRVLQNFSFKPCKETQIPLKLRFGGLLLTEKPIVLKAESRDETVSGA", "assay": "Cytochrome P450 family 3 subfamily A member 7 (CYP3A7) small molecule antagonists: luciferase biochemical qHTS assay (AID 1963596); also: nearly all actives have a fitted effect of over 40% in size", "settings": "P450-Glo CYP3A7 enzyme luminescence, 1 h; series mostly up to 57.4 µM", "excerpt": "National Center for Advancing Translational Sciences [NCATS] Assay Overview: Cytochrome P450 (CYP) enzymes are membrane-bound hemeproteins that play a key role in metabolism of drugs and xenobiotics. The CYP3A subfamily is the most abundant, representing 30% of the total adult hepatic CYP content, whereas CYP3A7 is found predominantly in human fetal liver and accounts up to 50% of the total fetal hepatic CYP content. Testing the effect of chemicals on CYP isozymes is useful to minimize the adverse drug reactions and toxicities in the drug development process. Chemicals were tested for their effect on CYP enzyme activities by using P450-Glo (TM) screening systems (Promega Corporation, Madison, WI). These systems provide a luminescent method containing proluciferin substrates and are converted to luciferin products by CYP isozymes. The luciferin products formed are detected with a luciferin detection reagent, and the amount of light produced is proportional to CYP activity. P450-Glo (TM) CYP3A7 screening system (Catalog. No. V8812) was used to detect the compounds that interfere with CYP3A7 activity. The positive control compound used for CYP3A7 assay is ketoconazole (Sigma-Aldrich, St. Louis, MO).\nAssay Protocol Summary: Two ul of enzyme-substrate mix was dispensed into medium binding white/solid 1536-well plates (Greiner Bio-One North America Inc., Monroe, NC) using a Flying Reagent Dispenser (FRD, Aurora Discovery, San Diego, CA). Compounds dissolved in DMSO, and positive control (ketoconazole) were transferred to the assay plates at 23 nl using a Pintool station (Wako, San Diego, CA). The assay plates were incubated at room temperature for 10 min. Then 2 ul of NADPH regeneration solution was added to each well of the assay plates using an FRD and incubated at room temperature for 1 h. The reaction was stopped by adding 4 ul of detection reagent using an FRD and after 20 min incubation at room temperature the luminescence signal was measured using a ViewLux plate reader (Perkin Elmer, Shelton, CT). Data were expressed as relative luminescence units."}
{"smiles": "O=C(Cc1ccc(-c2ccccc2)cc1)NC1CCC1", "Potency": "inactive"}
{"smiles": "O=C(OOC(=O)c1ccccc1)c1ccccc1", "Potency": "inactive"}
{"smiles": "On1ncc(C2CCNCC2)c1-c1cccc(-c2ccccc2)c1", "Potency": "inactive"}
{"smiles": "COc1cc2c(Nc3ccc(Br)cc3F)ncnc2cc1OCC1CCN(C)CC1", "Potency": "inactive"}
{"smiles": "CN(C)c1nc(Cc2ccc(NC(=O)c3ccc(C(F)(F)F)cc3)cc2)nc(N(C)C)c1CC(=O)O", "Potency": "inactive"}
{"smiles": "CC(O)(P(=O)(O)O)P(=O)(O)O", "Potency": "inactive"}
{"smiles": "CN(C)C1CCN(C(=O)c2ccc(NC(=O)Nc3ccc(-c4nc(N5CCOCC5)nc(N5CCOCC5)n4)cc3)cc2)CC1", "Potency": "inactive"}
{"smiles": "Cc1cccc(C)c1NC(=O)CN1CCCC1", "Potency": "inactive"}
{"smiles": "Nc1ccc(/C=C/c2ccc(N)cc2S(=O)(=O)O)c(S(=O)(=O)O)c1", "activity change, negative = inhibition": "6.59% [at 0.91 µM]"}
{"smiles": "CCCN(CCC)S(=O)(=O)c1ccc(C(=O)O)cc1", "Potency": "inactive"}
{"smiles": "C[C@@H](CN1CC(=O)NC(=O)C1)N1CC(=O)NC(=O)C1", "Potency": "inactive"}
{"smiles": "O=c1[nH]cnc2nc[nH]c12", "Potency": "inactive"}
{"smiles": "CCN[C@@H]1C[C@H](N)[C@@H](OC2OC(CN)=CCC2N)[C@H](O)[C@H]1O[C@H]1OC[C@](C)(O)[C@H](NC)[C@H]1O", "note": "(stereo not given in full)", "activity change, negative = inhibition": "12% [at 0.91 µM]"}
{"smiles": "CCCCCCCCCCCCCCCCO", "Potency": "inactive"}
{"smiles": "CN1CCN(c2c(F)cc3c(=O)c(C(=O)O)cn(CCF)c3c2F)CC1", "Potency": "inactive"}
{"smiles": "CN1CCN(CC(=O)N2c3ccccc3C(=O)Nc3cccnc32)CC1", "activity change, negative = inhibition": "12.3% [at 4.83 µM]"}
{"smiles": "CN1C(=O)CC(C)(c2ccccc2)C1=O", "note": "(stereo not given)", "Potency": "inactive"}
{"smiles": "CCCNC(C)C(=O)Nc1ccccc1C", "note": "(stereo not given)", "Potency": "inactive"}
{"smiles": "O=C(O)CCNC(=O)c1ccccc1", "Potency": "inactive"}
{"smiles": "CCCCCCOC(=O)c1cccnc1", "Potency": "inactive"}
{"smiles": "Cc1ccc(-c2nnc(Nc3ccc(Br)cc3)c3ccccc23)cc1S(=O)(=O)NCc1nc2ccccc2[nH]1", "Potency": "inactive"}
{"smiles": "Nc1nnnn1-c1ccccc1", "Potency": "inactive"}
{"smiles": "CN(C)C(=O)CNC(=O)Cc1ccccc1", "Potency": "inactive"}
{"smiles": "CCCCOC(=O)NC(=O)C1c2ccccc2Oc2ccccc21", "Potency": "inactive"}
{"smiles": "O=C(O)CC(O)C(=O)O", "note": "(stereo not given)", "Potency": "inactive"}
{"smiles": "Cc1cc2sc(NC(=O)Cc3ccccc3)nc2cc1Cl", "Potency": "inactive"}
{"smiles": "CCOC(=O)C(C#N)=C(c1ccccc1)c1ccccc1", "Potency": "inactive"}
{"smiles": "Cc1ccc(S(=O)(=O)Nc2nc3n(n2)C(c2ccc(Cl)cc2)C=C(c2ccccc2)N3)cc1", "note": "(stereo not given)", "Potency": "inactive"}
{"smiles": "CN(C)c1nc(NC2CCC(NC(=O)c3ccc(F)c(F)c3)CC2)nc2ccccc12", "note": "(stereo not given)", "Potency": "inactive"}
{"smiles": "C[C@@]12C(=O)OC(=O)[C@]1(C)C1CCC2O1", "Potency": "inactive"}
{"smiles": "CC1(C)O[C@@H]2C[C@H]3[C@@H]4C[C@H](F)C5=CC(=O)CC[C@]5(C)[C@H]4[C@@H](O)C[C@]3(C)[C@]2(C(=O)CO)O1", "Potency": "inactive"}
{"smiles": "OCc1ccccn1", "Potency": "inactive"}
{"smiles": "CCN1CCN(Cc2ccc(NC(=O)Nc3ccc(Oc4cc(NC)ncn4)cc3)cc2C(F)(F)F)CC1", "Potency": "inactive"}
{"smiles": "Nc1nc(Cl)nc2c1ncn2[C@@H]1O[C@H](CO)[C@@H](O)[C@@H]1F", "Potency": "inactive"}
{"smiles": "COc1cccc(OC)c1C(=O)N[C@@H]1C(=O)N2[C@@H]1SC(C)(C)[C@@H]2C(=O)O", "Potency": "inactive"}
{"smiles": "CCC(C)C(N)C(=O)NCCN1CCOCC1", "note": "(stereo not given)", "Potency": "inactive"}
{"smiles": "Cc1sccc1Br", "Potency": "inactive"}
{"smiles": "CCC(=O)Nc1cccc(Oc2nc(Nc3ccc(N4CCN(C)CC4)cc3OC)ncc2Cl)c1", "Potency": "inactive"}
{"smiles": "CCOC(=O)N1c2ccc(C(F)(F)F)cc2C(N(Cc2cc(C(F)(F)F)cc(C(F)(F)F)c2)C(=O)OC)CC1CC", "note": "(stereo not given)", "Potency": "inactive"}
{"smiles": "COc1ccc(C2(C#N)CCC(C(=O)O)CC2)cc1OC1CCCC1", "note": "(stereo not given)", "Potency": "inactive"}
